Laboratory results as given in PubChem BioAssay AID1851 (National Center for Advancing Translational Sciences (NCATS), 2009).
Among all 16,000 compounds or so, about 5,700 (36%) were called active. Another 24% or so got no clear call; they are omitted. This is one part of the list. Unmarked numbers belong to inactive results. Calls follow the shape of the dose curve; as a rule, active = well fitted curve in the direction sought with a large enough effect; inconclusive = small, poorly fitted or top-dose-only effect, or effect the other way; inactive = no such curve, though single readings can be large or run the other way.

Target: Cytochrome P450 1A2 (Homo sapiens) (UniProt P05177)
Sequence (P05177 whole entry, looked up): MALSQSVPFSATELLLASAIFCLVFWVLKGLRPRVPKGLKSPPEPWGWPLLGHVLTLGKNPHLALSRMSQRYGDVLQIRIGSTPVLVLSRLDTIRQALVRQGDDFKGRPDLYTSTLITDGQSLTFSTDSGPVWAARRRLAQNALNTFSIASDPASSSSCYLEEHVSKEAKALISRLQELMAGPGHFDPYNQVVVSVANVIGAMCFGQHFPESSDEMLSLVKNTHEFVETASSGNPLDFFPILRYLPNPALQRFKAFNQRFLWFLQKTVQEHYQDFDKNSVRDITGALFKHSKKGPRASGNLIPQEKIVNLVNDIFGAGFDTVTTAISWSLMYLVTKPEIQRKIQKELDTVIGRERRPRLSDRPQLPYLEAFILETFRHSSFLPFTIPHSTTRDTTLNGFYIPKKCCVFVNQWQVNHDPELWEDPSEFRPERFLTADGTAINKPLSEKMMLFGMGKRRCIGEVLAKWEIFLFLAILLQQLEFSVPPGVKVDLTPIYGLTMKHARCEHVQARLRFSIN
Assay: Cytochrome panel assay with activity outcomes
Conditions: recombinant CYP, pro-luciferin dealkylation, luminescence, p450-cyp1a2; series mostly up to 57.1 µM; activity, negative = inhibition: at the top concentration
% is scaled to controls: 0 for no effect and ±100 for the full control effect.

SMILES	AC50	activity, negative = inhibition
COCC(C)NCc1cccc(C)c1 (centres undefined)	–	-15.4%
Cc1ccccc1-c1nccc(NCc2cccnc2)n1	200 nM (active)	–
CCCCn1nnnc1SCC(=O)c1cc(Cl)ccc1OC	4470 nM (active)	–
Cc1cccc(OCCCCCn2ccnc2)c1	282 nM (active)	–
CN(CC(=O)O)Cc1c(O)c(Cl)cc(Cl)c1Cl	–	-0.983% [at 2.29 µM]
CCc1cccc2c(-c3ccccc3)c3c(nc12)OCC3	316 nM (active)	–
COc1ccc2[nH]cc(CCNc3ncncc3-c3cccc(NS(C)(=O)=O)c3)c2c1	12600 nM (active)	–
c1ccc(CSc2nnc(-c3sccc3-n3cccc3)o2)cc1	2820 nM (active)	–
O=c1c(-c2cc(F)cc(F)c2)nc2cnc(N3CCNCC3)nc2n1C1CC1	3160 nM (active)	–
CC(C)(C)C1CCC(OCC(O)CN2CCN(c3ccccc3)CC2)CC1 (centres undefined)	–	-2.29%
CCC(C)C1NC(=S)N(C2CCCCC2)C1=O (centres undefined)	–	-15.6%
O=C(O)C[C@H](NC(=O)CP(=O)(O)O)C(=O)O.[NH-][C@@H]1CCCC[C@@H]1[NH-].[Pt]	–	-15.5% [at 11.4 µM]
CCCCCCCCC[n+]1cccc2c3ccccc3ccc21	15800 nM (active)	–
O=P(O)(COc1ccccc1)COc1ccccc1	–	-1.64%
S=C(Nc1ccc2c(c1)Cc1ccccc1-2)Nc1ccc2c(c1)Cc1ccccc1-2	200 nM (active)	–
CC(C)=CCC/C(C)=C/CO/N=C1/C[C@@H](O)[C@@H](O)[C@@H]2[C@@H]3C(=O)N(Cc4ccc5c(c4)OCO5)C(=O)[C@H]3CC[C@H]12	–	-9.49% [at 11.4 µM]
CCCCCCCCOC1OC(CO)C(O)C(O)C1NC(C)=O (centres undefined)	–	9.81%
Cc1nn(Cc2ccc(Cl)cc2)c(C)c1NC(=O)CSc1nc2c(c(C(F)(F)F)n1)CCc1ccccc1-2	–	-27.6%
Nc1ccc(C(=O)NCC(=O)O)cc1	–	-6.23% [at 25.6 µM]
N#CCCn1c(=O)c(-c2cc(F)cc(F)c2)nc2cnc(OCc3ccccc3)nc21	6310 nM (active)	–
C[C@@H]1NC(=O)C/C=C\[C@@H](C)[C@@H]2C=C[C@H](O)[C@@H](COC(=O)[C@H](C)NC(=O)C/C=C\[C@@H](C)[C@@H]3C=C[C@H](O)[C@@H](COC1=O)O3)O2	–	-3.28% [at 11.4 µM]
CCOc1ccccc1OCCOc1ccc(F)cc1	2820 nM (active)	–
CC(NC(=O)OCc1ccccc1)C(=O)NCC1CCCO1 (centres undefined)	12600 nM (active)	–
CCOc1ccc(NC(=S)N(Cc2ccc(N(C)C)cc2)Cc2ccco2)cc1	1260 nM (active)	–
C[N+](C)(C)c1nc(N)nc2c1ncn2[C@H]1O[C@@H](CO)[C@@H](O)[C@H]1O	–	-4.9% [at 2.29 µM]
Clc1cccc(Cl)c1CSc1nnc(/C=C/c2ccccc2)o1	4470 nM (active)	–
CCC[C@@H]1C[C@@]1(CCC)C(NC(=O)c1ccc(-c2ccccc2)cc1)c1cccc(Cl)c1 (some centres undefined)	–	-2.6%
COc1ccc(S(=O)(=O)N2CCCCCC2)cc1N(C)S(=O)(=O)c1ccc(Cl)cc1	–	-1.31%
CCOC(=O)c1cc(NC(=O)c2ccc(C)cc2)c(=O)oc1-c1ccccc1	–	-24.4%
